Bioassay records: PubChem, National Center for Advancing Translational Sciences (NCATS)
Only some compounds are listed: those with a hit (about 7.4% of all), similar ones and a draw of the others.
Rab9 promoter act = activates the Rab9 promoter; Huh7 Rab9 promoter-luciferase reporter, luminescence, 24 h; Potency, µM (titrated, usually from 9.22 µM), usual class: activators; hit rate 2.8% among 320,000; AID 485297; also: nearly all actives have a fitted effect of over 60% in size
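Steps: seed 1500 Huh7 Rab9-luc cells per well, rest 2 h at 37 °C; add compound in DMSO; incubate 24 h; add luciferase reagent, 10 min ambient; read luminescence.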
ELG1 genotoxic = inducers of genotoxicity in HEK293T ELG1-luciferase cells; HEK293T ELG1-luciferase reporter, luminescence, 16 h; Potency, µM (series often up to 46 µM), actives largely listed as activators; hit rate 1.3% among 330,000; also: nearly all actives have a fitted effect of over 60% in size
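DMSO vehicle served as control against compound-treated ELG1-luciferase HEK293T cells; exposure lasted 16 hr at 37 °C and 5% CO2, followed by ONE-Glo luminescence detection after 30 min.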
FLuc modulator = inhibits or activates purified firefly luciferase, miR-21 counter-screen; AID 588342; purified FLuc, Km substrates, luminescence inhibition; hit rate 6.9% among 360,000; Potency, µM (titrated, usually from 57.5 µM), actives largely listed as inhibitors; also: nearly all actives have a fitted effect of over 55% in size
Target sequence (P08659 whole entry, looked up): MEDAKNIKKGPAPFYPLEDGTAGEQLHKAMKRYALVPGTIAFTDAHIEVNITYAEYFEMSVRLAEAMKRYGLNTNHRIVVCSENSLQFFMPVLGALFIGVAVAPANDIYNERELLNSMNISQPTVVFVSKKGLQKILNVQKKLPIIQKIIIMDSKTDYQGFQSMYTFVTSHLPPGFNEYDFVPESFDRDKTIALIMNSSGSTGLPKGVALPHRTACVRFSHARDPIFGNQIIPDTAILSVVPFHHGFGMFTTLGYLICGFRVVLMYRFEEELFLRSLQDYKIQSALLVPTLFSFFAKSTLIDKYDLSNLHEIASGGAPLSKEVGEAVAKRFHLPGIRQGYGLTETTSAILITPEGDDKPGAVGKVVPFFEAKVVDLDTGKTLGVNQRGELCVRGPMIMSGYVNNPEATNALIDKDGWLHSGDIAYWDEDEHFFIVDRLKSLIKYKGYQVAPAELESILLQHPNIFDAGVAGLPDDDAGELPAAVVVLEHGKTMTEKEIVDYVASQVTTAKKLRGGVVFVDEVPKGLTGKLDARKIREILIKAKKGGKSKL
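Purified P. pyralis luciferase (10nM final) with 10uM D-luciferin and 10uM ATP (Km levels) in 50mM Tris acetate pH 7.5, 10mM Mg acetate, 0.01% Tween-20, 0.05% BSA; qHTS 6-point titration, ~60 µM downward; luminescence read.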
SMN2 splice enh = enhancers of SMN2 splice variant expression. HEK293 SMN2-luciferase splicing reporter, luminescence, 30-36 h. Potency, µM (top dose mostly 46.1 µM), hits mostly activators. hit rate 2.8% among 210,000; also: nearly all actives have a fitted effect of over 55% in size
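HEK293 cells carry an SMN2 […]–luciferase reporter in which exon 7 inclusion puts luciferase in frame. Cells were plated 10-12 h before compound addition, then incubated 30-36 h at 37C. ONE-Glo luminescence was read; sodium butyrate at 4.5 mM final served as control.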
NPC1 prom act = activators of NPC1 promoter; Huh7 NPC1 promoter luciferase reporter, 24 h; hit rate 2.4% among 320,000; Potency, µM (highest dose often 9.22 µM), actives largely listed as activators; also: nearly all actives have a fitted effect of over 60% in size
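Luminescence from an NPC1 promoter-driven luciferase reporter in stably transfected Huh7 cells was measured after 24 h compound treatment at 37 °C, followed by 10 min ambient incubation with luciferase detection reagent.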
Hits are given with their value; i = inactive; ? = inconclusive; nt = no result shown; [ ] = dose if it differs, or a comment. Calls follow the shape of the dose curve; as a rule, active = well fitted curve in the direction sought with a large enough effect; inconclusive = small, poorly fitted or top-dose-only effect, or another doubt; inactive = no such curve, though single readings can be large; an effect the other way counts as inactive or inconclusive.

SMILES	Rab9 promoter act	ELG1 genotoxic	FLuc modulator	SMN2 splice enh	NPC1 prom act
O=c1c2ccccc2nnn1CSc1ccccc1F	0.891µM	?	2.69µM	10µM	1.26µM
CCOC(=O)N1CCN(c2ncnc3c2cnn3-c2ccc(Cl)cc2)CC1	i	i	i	i	i
O=C(O)c1cccc(NC(=O)c2cc3cc(Br)cc(Br)c3oc2=O)c1	nt	nt	12µM	i	nt
CCc1ccc(OCC(=O)O/N=C(\N)c2ccncc2)c(Br)c1	2µM	?	7.6µM	nt	3.2µM
Cc1ccc(C(=O)Nc2ccc(Oc3ccc(C(=O)O)c(C(=O)O)c3)cc2)cc1C	i	i	6µM	i	i
CCc1nc2ccc(C(=O)NCc3ccc(OC)c(OC)c3)cc2nc1CC	nt	nt	i	nt	nt
CCCc1ccc2oc(C(=O)N(C)Cc3ccn[nH]3)c(C)c2c1	?	18.3µM	15.1µM	nt	?
CSc1cccc(NC(=O)COc2ccccc2C)c1	i	i	15µM	i	i
CC(=O)OC1CC(OC(C)=O)[C@]2(C)C(CC(OC(C)=O)[C@]3(C)C2CC[C@@]2(C)C(c4ccoc4)OC(=O)C4O[C@]432)C1(C)C (stereo partly specified)	nt	nt	nt	i	nt
Nc1ccccc1C(=O)Nc1cccc(C(=O)O)c1	2.2µM	i	2.7µM	i	?
COc1ccc(C(=O)Nc2nc(-c3cccs3)cs2)cc1	nt	nt	6.7µM	i	nt
Cc1ccc(C(=O)CSc2cc(C)nc(SCC(=O)c3ccccc3)n2)cc1	i	i	i	nt	i
O=C(O)c1cc(N/N=C/c2ccc3c(c2)OCO3)ccc1Cl	0.1µM	?	0.76µM	4.5µM	0.28µM
CCn1c(=NC(=O)c2ccc(S(=O)(=O)N3CCCCC3)cc2)sc2cccc(OC)c21	nt	nt	i	?	nt
CS(=O)(=O)N(CC(=O)O)Cc1ccccc1	nt	nt	nt	i[9.22 µM]	nt
CCc1ccc(C(=O)c2cn(CC(=O)NC3CCCCC3)c3nc(C)ccc3c2=O)cc1	nt	nt	i	nt	nt
Cc1ccc(C(=O)c2oc3ccccc3c2NC(=O)C(C)Oc2ccccc2Cl)cc1 (stereo unspecified)	nt	nt	i	i	nt
COc1ccc(-n2ncc3c(N4CCC(C(N)=O)CC4)ncnc32)cc1	2.8µM	i	15µM	i	3.5µM
Clc1ccc(-n2ncc3c(NC4CCCC4)ncnc32)cc1	nt	nt	0.849µM	nt	nt
O=C(NC12CC3CC(CC(C3)C1)C2)c1cccc(OC(F)F)c1	i[1.84 µM]	i	15.1µM	nt	i
CCCC(=O)N/C(N)=N/c1nc2ccccc2o1	0.71µM	?	6.7µM	nt	0.89µM
CC(=O)c1sc(-c2ccccc2)cc1N	i	i	?	nt	i
COc1cccc(C(=O)Nc2ccc3c(C)cc(=O)oc3c2)c1	0.71µM	2.3µM	1.9µM	nt	1.1µM
CC(=O)Nc1cccc(OCC(=O)Nc2sccc2C(N)=O)c1	1.1µM	?	8.5µM	nt	2.5µM
CCOc1ccc(C(=O)c2cn(Cc3ccccc3)c3c(F)cc(F)cc3c2=O)cc1	nt	nt	i	i	nt
SMILES	Rab9 promoter act	ELG1 genotoxic	FLuc modulator	SMN2 splice enh	NPC1 prom act
CCOc1ccc(N2CC(c3nc4ccccc4n3CCCOc3ccc(OC)cc3)CC2=O)cc1 (stereo unspecified)	nt	nt	24µM	i	nt
CCc1c(C)sc2c1CCN(C(=O)Nc1ccc(F)c(Cl)c1)C2c1ccc(F)cc1 (stereo unspecified)	nt	nt	i	nt	nt
CCC(Oc1ccccc1)C(=O)Nc1ccc(OCc2cc(=O)n3ccc(C)cc3n2)cc1 (stereo unspecified)	nt	nt	i	nt	nt
O=C(/C(C=Nc1cccc(C(F)(F)F)c1)=C(/O)c1ccco1)C(F)(F)F	i	?	24µM	?	i
CC1=C(c2ccc(C)c(C)c2)S(=O)(=O)N=C1N1CCC(C(=O)NCc2ccc(C)o2)CC1	nt	nt	i	nt	nt
COc1ccc2oc(=O)c(C(=O)Nc3cccc(C)c3)cc2c1	1.6µM	8.2µM	3µM	nt	4µM
Cc1cc(NC(=O)c2cc(-c3ccc(Cl)cc3)on2)n(-c2ccccc2)n1	nt	nt	i	i	nt
O=C(/C=C/c1ccccc1Cl)c1ccc(O)cc1	i[1.84 µM]	i	9.53µM	nt	i
CCn1c(=O)c2cc(C(=O)N3CCN(c4cccc(OC)c4)CC3)sc2c2ccccc21	nt	nt	i	i	nt
CC1CC(=O)c2cnc(Nc3cccc(C(F)(F)F)c3)nc2C1 (stereo unspecified)	?	i	?	i	i
COc1ccc(NC(=O)c2ccco2)cc1NC(=O)COc1ccc(Cl)cc1C	nt	nt	i	i	nt
Cc1ccc(NC(=O)N2CCCCCC2)cc1	?	?	15µM	nt	?
CN(C)c1ccc(/C=C/C(=O)c2ccccc2)cc1[N+](=O)[O-]	2.5µM	i	1.2µM	i	3.5µM
Cc1ccc(SCCSc2nc(N)cc(=O)[nH]2)cc1	i	i	?	nt	i
O=C(Cc1ccccc1)Nc1ccc(NC(=O)c2cccs2)cc1	i	i	i	i	i
O=C(Nc1cccnc1)c1ccc(-c2ccc(Cl)cc2)o1	?	i	6µM	i	?
CCc1ccc(NC(=O)CC2C(=O)N(c3cccc(C)c3)C(=O)N2Cc2ccco2)cc1 (stereo unspecified)	nt	nt	i	nt	nt
CCOc1ncccc1C(=O)OCC(=O)Nc1ccc(-c2nc3ccc(C)cc3s2)cc1	0.35µM	7.3µM	5.4µM	1.6µM	0.45µM
Cc1ccc(S(=O)(=O)N(C)CC(=O)Nc2ccc(C)cn2)cc1	?	i	i	nt	i
COC(=O)c1sccc1S(=O)(=O)N(CC(=O)NCc1ccc(C)cc1)c1ccccc1	nt	nt	i	nt	nt
COc1ccc(OC)c(NC(=O)N2CC3CCCN3c3ccccc32)c1 (stereo unspecified)	nt	nt	i	nt	nt
CCNC(=S)Nc1cccc(NC(=O)c2ccccc2O)c1	i	i	?	nt	i
Cc1ccc(C(=O)COC(=O)c2cccs2)cc1	0.45µM	?	0.15µM	?	0.79µM
O=C(COc1ccc2c(c1)CCC2)N1CCc2ccccc21	1.1µM	12µM	5.4µM	?	2.8µM
Cc1ccc(/C=C/C(=O)c2c(C)nc3ccccn23)cc1	1.4µM	i	1.1µM	?	?
SMILES	Rab9 promoter act	ELG1 genotoxic	FLuc modulator	SMN2 splice enh	NPC1 prom act
COc1ccc2occ(C(=O)c3ccccc3)c2c1	?	?	13µM	?	i
CCNC(=S)N/N=C/c1ccc(OCC(=O)Nc2ccc(OC)cc2)c(OC)c1	i	i	i	i	i
N#C/C(=C\Nc1ccc2c(c1)OCCO2)c1nc(-c2ccccc2)cs1	i	?	i	i	i
COc1ccc(-c2nc(C)c(CCNC(=O)c3cccs3)s2)cc1	nt	nt	27µM	nt	nt
Cc1nc2c3cc(F)ccc3n(Cc3ccccc3)c2s1	i	i	i	i	i
CS(=O)(=O)c1cnc2c(-c3ccsc3)cnn2c1N	2.8µM	21µM	11µM	13µM	2.8µM
Cc1cccc(N2CCN(C(=O)c3cn(C)c4ccc(S(=O)(=O)N(C)C)cc4c3=O)CC2C)c1 (stereo unspecified)	nt	nt	i	i	nt
Cc1cc(N/N=C/c2ccc3c(c2)OCO3)nc2ccccc12	2.51µM	i	2.69µM	nt	?
O=C(/C=C/c1ccc(O)c(O)c1)c1ccccc1O	i	?	8.5µM	nt	i
CCOc1ccc2nc(N(Cc3cccnc3)C(=O)c3ccc4c(c3)OCCO4)sc2c1	nt	nt	13µM	nt	nt
Cc1ccc(C(=O)OCC(=O)N2CCCCCC2)c(O)c1	2.8µM	i	12µM	nt	?
